Our source for the inhibition values is PubChem BioAssay.

Active and inactive are the calls of the source. How the calls were made is not given here.

The target of this assay is Pantothenate synthetase (Mycobacterium tuberculosis (strain ATCC 25618 / H37Rv)) (UniProt P9WIL5). Description: Recombinant Mtb pantothenate synthetase (PanC) inhibitors, coupled enzyme, confirmatory (AID 375).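 Further: 0% = full reaction with vehicle and 100% = no enzyme background.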 To be noted: coupled enzyme assay; at 10 µM, hits give high values.
Pantothenate synthetase (Mycobacterium tuberculosis (strain ATCC 25618 / H37Rv)), sequence (P9WIL5 whole entry, looked up): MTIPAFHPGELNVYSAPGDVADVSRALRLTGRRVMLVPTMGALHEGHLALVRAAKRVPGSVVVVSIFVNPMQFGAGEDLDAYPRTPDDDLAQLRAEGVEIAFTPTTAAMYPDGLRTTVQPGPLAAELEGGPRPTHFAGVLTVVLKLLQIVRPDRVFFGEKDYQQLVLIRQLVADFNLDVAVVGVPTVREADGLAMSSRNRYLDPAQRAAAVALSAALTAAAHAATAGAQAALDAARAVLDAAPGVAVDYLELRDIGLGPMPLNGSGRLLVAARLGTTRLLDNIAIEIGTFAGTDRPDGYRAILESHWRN
What is called inhibition is how much of the control response was suppressed. With `COc1ccccc1NC(=O)C1=C(C)Nc2ncnn2C1c1ccc(C)o1` (stereo not given), the inhibition is 10% (inactive). As for `CS(=O)(=O)N(CC(=O)N1CCCCCC1)c1ccc(Br)cc1`, the inhibition was 0% (inactive). Regarding `O=C(CSc1nnc(Cn2c(=O)sc3ccccc32)n1-c1ccccc1)Nc1nccs1`, the inhibition was 1% (inactive). As for `CCn1nnnc1SCC(=O)N1c2ccccc2CCc2ccccc21`, the inhibition is 1% (inactive).

As for `Cc1nc2sc(C(c3ccccc3)N3CCN(c4ccccc4F)CC3)c(O)n2n1` (stereo not given), the inhibition was 0% (inactive).

For `COC(=O)c1cn(NC(=O)C2CCCO2)c(=O)c2ccccc12` (stereo not given), the inhibition is 0% (inactive).

As to `Cc1nn(C)c(C)c1CN(C)C(=O)c1cc2nc(-c3ccco3)cc(C(F)(F)F)n2n1`, the inhibition was 0% (inactive). In the case of `CCOC(=O)c1sc(C)c2c1NC(C)(c1cccs1)NC2=O` (stereo not given), the inhibition was 4% (inactive). `CCCCSCCCNC(=O)CS(=O)Cc1nc(-c2cccc(C)c2)oc1C` (stereo not given): the inhibition was 6% (inactive). As to `COCCCNC(=O)CSc1nc2ccc(N3CCOCC3)cc2c(=O)n1CCc1ccccc1`, the inhibition was 0% (inactive). Take `COCCN1C=C(C(=O)OC)C(c2cc3c(cc2Br)OCO3)C(C(=O)OC)=C1`: the inhibition is 0% (inactive). In the case of `CCOC(=O)c1cc(C(C)(C)C)oc1CN`, the inhibition was 0% (inactive). As for `CCOC(=O)c1ccc(NC(=O)CSc2nnc(COc3ccccc3)n2C)cc1`, the figure is 0% (inactive). As for `COc1ccc(S(=O)(=O)NCc2ccco2)cc1-c1nnc2c3ccccc3c(C)nn12`, the figure is 8% (inactive); as for `COc1ccc(OC)c(NC(=O)Cc2coc3ccc(C)cc23)c1`, 6% (inactive); as for `CCC(C(=O)NC(C)CCc1ccco1)n1nc(C)n2c(cc3occc32)c1=O` (stereo not given), 0% (inactive). Turning to `CCN(CC)c1ccc2cc(NC(=O)CCC(=O)O)c(=O)oc2c1`, the inhibition was 0% (inactive). On to `CC(=O)Nc1ccc(S(=O)(=O)N2CCSC2c2ccccc2)cc1` (stereo not given), for which the inhibition was 7% (inactive).

As to `Cc1ccc(S(=O)(=O)Cc2ccc(C(=O)NCCCN3CCN(C)CC3)o2)cc1`, the inhibition was 1% (inactive).

Take `COc1ccc(Br)cc1CNC(=O)C1CCCN(S(C)(=O)=O)C1` (stereo not given): the inhibition was 6% (inactive). As for `C[C@@H]1C[C@H]2[C@@H]3CCC4=CC(=O)C=C[C@]4(C)[C@@]3(F)[C@@H](O)C[C@]2(C)[C@H]1C(=O)CO`, the inhibition was 1% (inactive). Take `Cc1cccc(C(=O)O)c1NC(=O)c1ccc(F)cc1`: the inhibition is 1% (inactive). On to `COCc1ccccc1Cn1cnc2c1c(=O)n(C)c(=O)n2C`, for which the inhibition is 3% (inactive).

Regarding `C[N+]1=C2CCCCCN2C(O)(c2ccccc2)C1` (stereo not given), the inhibition is 7% (inactive). As for `Cc1ccc(S(=O)(=O)NC(=O)NN2CCCCCC2)cc1`, the figure is 4% (inactive). Regarding `O=C(Nc1cc(C(=O)N2CCCC2)ccc1N1CCCC1)c1ccccc1F`, the inhibition is 2% (inactive). As for `COCCCNC(=O)CSc1ccc(Cl)cc1`, the inhibition is 0% (inactive). As to `Cc1cc(CN2CCN(CCC#N)CC2)c(O)c(C2(C)CCCCC2)c1`, the inhibition was 0% (inactive).

In the case of `O=C(NCc1cccs1)C1CC(=O)N(C2CCCC2)C1` (stereo not given), the inhibition is 2% (inactive).

As to `C=C(C)c1cccc(C(C)(C)NC(=O)Nc2ncccn2)c1`, the inhibition was 0% (inactive).

Regarding `O=C(NCC1COCCO1)C1CCN(S(=O)(=O)c2ccccc2)CC1` (stereo not given), the inhibition is 3% (inactive). For the compound `O=C(CCCC(=O)OCC(=O)NC1CCCC1)Nc1ccccn1`, the inhibition was 4% (inactive). The value for `CCCC(CCC)n1[nH]c(=O)c2c(C)cc(C)nc21` was 0% (inactive); that for `COCCNC(=O)C(c1ccc(O)cc1)N(Cc1ccco1)C(=O)CCC(=O)Nc1nccs1` (stereo not given) was 1% (inactive).

Turning to `CC(=O)c1ccc(NC(=O)c2noc3c2CCCCC3)cc1`, the inhibition is 1% (inactive). For the compound `Cc1ccc2[nH]c(=O)c3cc(C(=O)NCCN4CCN(C)CC4)sc3c2c1`, the inhibition is 0% (inactive). For the compound `COc1cccc(-c2csc3nnc(SCC(=O)c4ccc(NC(C)=O)cc4)n23)c1`, the inhibition was 1% (inactive). Regarding `CCCN(CCC)C(=O)CSc1nc2ccccc2c(=O)n1C1CCCC1`, the inhibition is 7% (inactive). `c1ccc(SCc2nc3ccccc3[nH]2)nc1`: the inhibition was 4% (inactive). The value for `O=C(CCOc1ccccc1)NCc1ccccc1` was 0% (inactive).
